Laboratory results published in PubChem BioAssay AID1851 (National Center for Advancing Translational Sciences (NCATS), 2009).
Values joined by “and” are separate entries in the source; they are usually repeats but may differ in a detail not shown here. Equal entries are not always repeated. In all, about 16,000 compounds went through this assay and about 5,800 (36%) were called active. Another 23% or so got no clear call; they are omitted. Calls follow the shape of the dose curve; as a rule, active = well fitted curve in the direction sought with a large enough effect; inconclusive = small, poorly fitted or top-dose-only effect, or effect the other way; inactive = no such curve, though single readings can be large or run the other way. The list shows a part of the results. Where a structure was tested more than once in an assay, its records may differ in their call.

target: Cytochrome P450 2C19 (Homo sapiens) (UniProt P33261); test: Cytochrome panel assay with activity outcomes; details: recombinant CYP, pro-luciferin dealkylation, luminescence, p450-cyp2c19; series mostly up to 57.1 µM
Sequence (P33261 whole entry, looked up): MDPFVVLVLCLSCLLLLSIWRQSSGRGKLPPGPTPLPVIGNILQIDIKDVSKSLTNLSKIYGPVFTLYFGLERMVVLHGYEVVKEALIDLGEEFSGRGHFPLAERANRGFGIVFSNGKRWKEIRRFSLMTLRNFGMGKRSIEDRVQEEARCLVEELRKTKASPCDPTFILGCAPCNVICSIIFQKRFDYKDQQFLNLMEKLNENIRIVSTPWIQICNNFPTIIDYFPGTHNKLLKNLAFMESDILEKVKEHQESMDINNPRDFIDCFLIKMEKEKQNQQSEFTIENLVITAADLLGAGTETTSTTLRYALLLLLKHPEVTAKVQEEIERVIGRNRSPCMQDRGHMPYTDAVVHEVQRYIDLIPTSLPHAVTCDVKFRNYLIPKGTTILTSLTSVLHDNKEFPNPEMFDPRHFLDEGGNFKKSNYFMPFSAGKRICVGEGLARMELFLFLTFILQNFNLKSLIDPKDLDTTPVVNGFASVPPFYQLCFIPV
% is scaled to controls: 0 for no effect and ±100 for the full control effect.

Compound | AC50 | activity, negative = inhibition
Nc1ccc(-c2ccc(Nc3cc(S(=O)(=O)O)c(N)c4c3C(=O)c3ccccc3C4=O)cc2)c(S(=O)(=O)O)c1 |  | -36% [at 11.4 µM] (inactive)
CCOC(=O)c1cc(CC)sc1NC(=O)C(c1ccccc1)c1ccccc1 | 8.91 µM (active) | 
COc1ccc(OC)c(C2C(C(=O)Nc3nc4ccccc4s3)=C(C)NC3=C2C(=O)CCC3)c1 (stereo unspecified) | 0.891 µM (active) | 
COc1cccc(OC)c1/C(O)=C(\C#N)c1nc2ccccc2[nH]1 | 7.08 µM (active) | 
Cc1c(N2CCCC2)cc2c(c1NC(=O)c1ccccc1Cl)C(C)(C)CC2(C)C | 0.794 µM (active) | 
C=CC(=O)NC(NC(=O)C=C)c1ccc(Br)cc1 | 15.8 µM (active) | 
CC(C)c1ccc(/C=C2\C=C(c3ccc4ccccc4c3)OC2=O)cc1 |  | -31.6% [at 11.4 µM] (inactive)
c1cncc(-c2cncnc2NCc2cccs2)c1 | inactive | 
Cc1cccc(-n2ncc3c(Nc4c(C)n(C)n(-c5ccccc5)c4=O)ncnc32)c1 | inactive | 
Cc1cc([N+](=O)[O-])ccc1NCc1ccccc1 | 2 µM (active) | 
CCC(=O)Nc1cccc(C(=O)/C=C/c2ccccc2)c1 | 5.62 µM (active) | 
Clc1ccc(-c2nnc(-c3ccco3)o2)cc1 | 20 µM (active) | 
C/C(=N\NC(=O)CSCc1ccc(Cl)cc1)c1ccc2c(c1)OCCO2 | 1.26 µM (active) | 
N#CC(c1ccc(Cl)cc1)(c1ncc(C(F)(F)F)cc1Cl)N1CCOCC1 (stereo unspecified) | 11.2 µM (active) | 
Cc1cnc(CNc2cc(-c3ccccc3CN(C)C)ncn2)cn1 | inactive | 
CC(=O)NNC(=O)C(O)(c1ccccc1)c1ccccc1 | inactive | 
CN1CCN(c2ncncc2-c2ccc(C(=O)N(C)C)cc2)CC1 | inactive | 
COc1ccc(C(=O)NNC(=O)Cc2ccc(-c3ccccc3)cc2)cc1OC | inactive | 
c1ccc2c(c1)ncn2-c1ccc(-c2ccnc(-c3ccncc3)n2)cc1 | 0.2 µM (active) | 
OC[C@H]1NC[C@H](O)[C@@H](O)[C@H]1O | inactive | 
COc1cccc(C2=NOC(C(=O)Nc3cccnc3)C2)c1 (stereo unspecified) | 10 µM (active) | 
Nc1ccc(S(=O)(=O)Nc2ccccn2)cc1 |  | 35.2% [at 25.6 µM] (inactive)
COC(=O)c1cc(-c2ccccc2)sc1NC(=O)CN1C(=O)c2ccccc2C1=O | 7.08 µM (active) | 

Compound | AC50 | activity, negative = inhibition
NC(=O)CNC(=O)[C@@H]1CC2(CC(c3cccc([N+](=O)[O-])c3)=NO2)CN1C(=O)c1ccccc1 (stereo partly specified) | inactive | 
COc1ccc(-c2nc3cnc(N4CCN(C)CC4)nc3n(CCC#N)c2=O)cc1 | inactive | 
C=C[C@]1(C)C[C@H](OC(=O)CO)[C@]2(C)C3C(=O)CC[C@]3(CC[C@H]2C)[C@H](C)[C@H]1O (stereo partly specified) |  | -15.4% [at 11.4 µM] (inactive)
CCCCCC1CCC(C(=O)NNC(=S)NCC)CC1 (stereo unspecified) | 17.8 µM (active) | 
COCC(=O)N1CCC2(CCN(Cc3ccncc3)CC2)CC1 | 0.0251 µM (active) | 
CN(Cc1ccco1)C(=O)C1CCC(=O)N1Cc1ccc(F)cc1 (stereo unspecified) | 17.8 µM (active) | 
COc1cc(-c2nnc(SCC(=O)Nc3ccc4c(c3)OCCO4)o2)cc(OC)c1OC | 11.2 µM (active) | 
CSc1nc(N)nc(-c2cccs2)c1C#N | 7.94 µM (active) | 
CC1=CC(=O)CC(C)(C)[C@]1(O)/C=C\C(C)=C\C(=O)O |  | -25.7% [at 11.4 µM] (inactive)
COc1ccccc1CNc1nc(-c2ccc(N(C)C)cc2)nc2ccccc12 | 10 µM (active) | 
COc1cccc(/C=N/NC(=O)CO/N=C(\C)c2cccs2)c1OC | 12.6 µM (active) | 
CN(C)CCC=C1c2ccccc2C=Cc2ccccc21 | inactive | 
CCCCNC(=O)CCC(=O)Nc1ccc2nc(N3CCOCC3)cc(C)c2c1 | 25.1 µM (active) | 
COc1ccc(NC(=O)N2CC[C@@]3(CCCN(C(=O)c4ccc(OC)cc4)C3)C2)cc1 | inactive | 
N[C@@H](Cc1ccnnc1)C(=O)O |  | 35.8% [at 11.4 µM] (inactive)
COc1ccc(NC(=O)CCSc2cc(C)c3ccccc3n2)cc1 | 7.94 µM (active) | 
N#Cc1ccc(-c2ccc(F)cc2)nc1Oc1ccc(Cl)c(Cl)c1 | 3.55 µM (active) | 
COc1cccc(Nc2nc(-c3ccc(O)cc3)cs2)c1 | 2.51 µM (active) | 
CC(=O)NC1(c2ccc(F)cc2)CCN(C(=O)Nc2ccc(F)cc2F)CC1 | 7.08 µM (active) | 
COc1cccc(Nc2ncc(C(=O)O)c3ccccc23)c1 | inactive | 
Cc1nn(-c2ccccc2)c(N2CCCCC2)c1/C=N/O | inactive | 
Cc1ccc(NC2=NC(c3ccccc3)n3c(nc(C)cc3=O)N2)c(C)c1 (stereo unspecified) | 14.1 µM (active) | 
COc1ccc(/C=C(\C#N)C(=O)NCC2CCCO2)cc1OC (stereo unspecified) | inactive | 

Compound | AC50 | activity, negative = inhibition
CC(=O)OC[C@H]1O[C@@H](O/N=C(\C)CCN2CCc3nc(-c4ccccc4)c(-c4ccccc4)cc3C2)[C@H](OC(C)=O)[C@@H](OC(C)=O)[C@H]1OC(C)=O |  | 6.61% [at 11.4 µM] (inactive)
Cn1c(=O)c2[nH]c(C3CCCC3)nc2n(C)c1=O | inactive | 
CC[C@H](C)C(=O)O[C@H]1CCC=C2C=C[C@H](C)[C@H](CC[C@@H]3C[C@H](O)CC(=O)O3)[C@H]21 | inactive | 
CCn1ccnc1C[C@@H]1COc2ccccc2O1 | 10 µM (active) | 
Cc1ccc(N(CCC#N)C(=O)CSc2ccc3c(c2)OCCO3)cc1 | 2 µM (active) | 
c1ccc2c(CN3CCN(Cc4c[nH]c5ccccc45)CC3)c[nH]c2c1 |  | 1.09% [at 11.4 µM] (inactive)
CC1CCC(NC(=O)CC(C)(C)Cc2nc3ccccc3c(=O)[nH]2)CC1 (stereo unspecified) | 6.31 µM (active) | 
O=C(N/N=C\c1ccc(Sc2ccccn2)o1)c1cccc(Br)c1 | 2.51 µM (active) | 
CSC1=N/C(=C\c2ccc(Br)o2)C(=O)S1 | 10 µM (active) | 
O=[N+]([O-])c1cc(/C=N/N2CCN(C3c4ccccc4-c4ccccc43)CC2)ccc1Cl | inactive | 
CCCc1nc2ccccc2c(C(=O)OCC(=O)Nc2cccc(S(=O)(=O)N3CCOCC3)c2)c1CC | 3.55 µM (active) | 
COc1cccc([C@H]2Oc3ccc(OC)cc3/C(=N\OC[C@@H](O)[C@@H]3O[C@@H]4OC(C)(C)O[C@@H]4[C@H]3O)[C@@H]2O)c1 |  | -33% [at 11.4 µM] (inactive)
O=C(N/N=C1/C[C@@H](O)[C@@H](O)[C@@H]2[C@H]3C(=O)N(c4ccc(F)cc4F)C(=O)[C@@H]3CC[C@@H]12)OCc1ccccc1 |  | -16.8% [at 11.4 µM] (inactive)
CCOC(=O)c1ccc(N)cc1 | inactive | 
N#Cc1c(N)nc2c(c1-c1cccc(O)c1)CCCCCC2 | 7.08 µM (active) | 
COc1ccc(-c2nc3cnc(N4CCOCC4)nc3n(C[C@H]3CCCO3)c2=O)cc1 | inactive | 
COC(=O)C1=C(C)NC(C)=C([N+](=O)[O-])[C@H]1c1ccccc1C(F)(F)F | 0.158 µM (active) | 
O=C(CCn1c(=O)[nH]c2ccsc2c1=O)Nc1ccc(F)c(F)c1 | inactive | 
C=CCOc1ccc(CNC(C)(C)CO)cc1OC | inactive | 
Cc1ccc(COc2coc(CO)cc2=O)cc1 | 14.1 µM (active) | 
CN(C)CCC[C@@]1(c2ccc(F)cc2)OCc2cc(C#N)ccc21 | inactive and 3.16 µM (active) | 
CCC/C=C(\CCC)C(NS(=O)(=O)c1cccc2cccnc12)c1ccc(C(=O)OC)cc1 (stereo unspecified) | 3.16 µM (active) | 
COCc1nnc(NC(=O)CSc2ccc(C)cc2)s1 | 3.55 µM (active) | 

Compound | AC50 | activity, negative = inhibition
CS(=O)(=O)N1CCC[C@@]2(CCN(c3ccncc3)C2)C1 | inactive | 
CCc1cccc2c(C=C(C#N)C#N)cn(CC(=O)N3CCCC3)c12 | inactive | 
CCC/C=C(\CCC)C(NS(=O)(=O)c1ccc(Cl)cc1)c1ccc(C(=O)OC)cc1 (stereo unspecified) | 1.58 µM (active) | 
COC(=O)N1CCC2(CCCN(Cc3ccccc3OC)C2)CC1 | inactive | 
Cc1sc2ccccc2[n+]1CCC(=O)O |  | 13.1% [at 11.4 µM] (inactive)
Cn1ccc2cc3c(cc21)CCN3C(=O)Nc1cccnc1 | inactive | 
CO/N=C\[C@@H](OC)[C@H](C)/C=C\CC(=O)OC |  | -12.9% [at 11.4 µM] (inactive)
O=C(NNC(=O)C1CC(c2cccnc2)=NO1)Nc1cccc(F)c1 (stereo unspecified) | inactive | 
O=C(Nc1ccc(OC(=O)c2cccnc2)cc1)c1cccnc1 | inactive | 
O=C(Nc1ccccc1)c1cc(-n2cnnc2)ccc1Cl | inactive | 
Cc1cccc(NC(=O)C2CCN(S(=O)(=O)c3cccc4nsnc34)CC2)n1 | 10 µM (active) | 
Cc1ccccc1C(=O)N1CCN(c2ccc([N+](=O)[O-])c(NCc3ccco3)c2)CC1 | 3.16 µM (active) | 
CC[C@H](NC(=O)c1c(C)c(-c2ccccc2)nc2ccccc12)c1ccccc1 | inactive | 
COc1ccc(C2=C(C#N)C(=O)OC2)cc1 | inactive | 
C[C@@H](C(=O)NCCc1c[nH]c2ccccc12)[C@H]1C[C@]1(C)[C@H](NC(=O)OCc1ccccc1)c1ccccc1 | 2.51 µM (active) | 
CCC(=O)Nc1c2c(nc3c1CCC3)CCCC2 | inactive | 
CC[N+](CC)(CC)CC | inactive | 
O=C(CCC(=O)c1cccs1)OCC(=O)N1CCN(C(=O)c2ccco2)CC1 | inactive | 
Cc1c(C)c2c(C)[nH]nc2oc1=O | 17.8 µM (active) | 
CN(Cc1ccccc1)Cn1ccnc1 | 2 µM (active) | 
C[C@@H](C(=O)NCCc1c[nH]c2ccccc12)[C@@H]1C[C@@]1(C)[C@@H](NC(=O)OCc1ccccc1)c1ccccc1 | 0.794 µM (active) | 
COc1ncc2nc(-c3cccc(C#N)c3)c(=O)n(CCC#N)c2n1 | inactive | 
